# Unmarked numbers belong to inactive results. Results filed as inconclusive are left out. Active and inactive are the calls of the source. Unless noted, calls come from the whole dose curve; as a rule, active = well fitted curve in either direction with a large enough effect (not every such curve was filed as active); inconclusive = small, poorly fitted or top-dose-only effect, or another doubt; inactive = flat fitted curve, though single readings scatter.
# Key:
# [1] = NFAT Signaling Pathway (AID 444); conditions: Jurkat NFAT-bla M1, carbachol, beta-lactamase ratio, 5 h; at 17.2 µM (top of the series) unless noted;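 note: carbachol stimulus at about its EC50 of 1 µM final; % is set by controls: 0 for no effect and ±100 for the full control effect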
# Outline: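 Jurkat cells carrying an NFAT-driven β-lactamase reporter and co-transfected muscarinic M1 receptor were treated with compound plus carbachol (1 uM final, an EC50 level) for 5 h at 37 °C. CCF4 loading followed for 1 h at RT; 460/530 nm ratio gave %activity.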
# [2] = Stat Signaling Pathway (AID 446); conditions: ME-180 (cervical carcinoma) SIE beta-lactamase reporter, IL-6 stimulated, 5 h; at 17.2 µM (top of the series) unless noted;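 note: ME-180 cervical cancer cells given 40 pM IL-6 alongside compound; SIE-controlled beta-lactamase reporter measured as 460/530 nm FRET emission ratio; % is set by controls: 0 for no effect and ±100 for the full control effect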
# Outline: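 Emission at 460 and 530 nm (excitation 405 nm) reports SIE-controlled beta-lactamase in ME-180 cells. Cells received compound with 40 pM IL-6 for 5 hrs at 37 C; data scaled between 300 pM IL-6 and 125 nM JAK-inhibitor controls.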
# [3] = molecular target: Glucocorticoid receptor (Homo sapiens) (UniProt P04150); experiment: GR-GFP Redistribution (AID 450;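 active = compounds whose dose series gives a full or clear partial fitted curve of increased nuclear translocation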; note: potency is the fitted concentration of half-maximal effect)
# Chain of Glucocorticoid receptor (Homo sapiens) (P04150 whole entry, looked up, the tested form may be a part): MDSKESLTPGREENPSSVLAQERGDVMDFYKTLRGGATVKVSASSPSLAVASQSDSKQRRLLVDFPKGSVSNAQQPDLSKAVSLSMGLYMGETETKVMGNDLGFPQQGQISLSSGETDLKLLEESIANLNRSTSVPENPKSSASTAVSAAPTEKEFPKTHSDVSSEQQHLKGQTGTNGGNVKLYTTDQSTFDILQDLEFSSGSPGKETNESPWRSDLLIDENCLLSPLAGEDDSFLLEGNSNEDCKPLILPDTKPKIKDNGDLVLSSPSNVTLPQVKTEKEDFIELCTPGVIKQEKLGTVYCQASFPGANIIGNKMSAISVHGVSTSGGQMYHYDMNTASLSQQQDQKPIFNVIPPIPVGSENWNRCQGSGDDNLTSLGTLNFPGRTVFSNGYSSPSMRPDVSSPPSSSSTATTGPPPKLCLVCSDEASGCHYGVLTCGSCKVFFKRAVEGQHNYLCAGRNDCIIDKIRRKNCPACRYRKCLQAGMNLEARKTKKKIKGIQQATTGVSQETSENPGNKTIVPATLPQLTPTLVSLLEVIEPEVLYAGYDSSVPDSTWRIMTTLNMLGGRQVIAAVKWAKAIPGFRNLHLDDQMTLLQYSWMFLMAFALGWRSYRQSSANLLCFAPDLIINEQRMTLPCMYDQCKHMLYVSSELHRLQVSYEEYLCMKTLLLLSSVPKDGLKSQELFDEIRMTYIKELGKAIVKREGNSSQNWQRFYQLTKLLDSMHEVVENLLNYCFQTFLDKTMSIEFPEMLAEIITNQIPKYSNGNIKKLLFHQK
# [4] = molecular target: Glucocorticoid receptor (Homo sapiens) (UniProt P04150); experiment: GR-EFC Redistribution (AID 451; calls by dose curve; note: potency is the fitted concentration of half-maximal effect); conditions: CHO-K1 GR-EFC translocation, beta-gal luminescence, 2 h
# Outline: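 CHO-K1 cells stably expressing nuclear-localized β-gal enzyme acceptor and GR fused C-terminally to the enzyme donor fragment; ligand-driven nuclear translocation restores β-gal by complementation. Compounds titrated up to 46 uM final, 2 h at 37 °C; luminescence read.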
# [5] = molecular target: Mitogen-activated protein kinase 10 (Mus musculus) (UniProt Q61831); experiment: JNK3 AlphaScreen Assay (AID 530);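 note: kinase came from lysate of stimulated human HepG2 cells; signal reports phosphorylation of biotinylated GST-cJun 1-79 at Ser73 with 10 µM ATP; % is set by controls: 0 for no effect and ±100 for the full control effect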
# Outline: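 Phosphorylation of biotinylated GST-cJun(1-79) at Ser73 is measured by AlphaScreen proximity luminescence. Enzyme is JNK3 in HepG2 lysates activated with interleukin-1beta and tumor necrosis factor alpha; ATP is 10 uM final.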
# [6] = molecular target: 3',5'-cyclic-AMP phosphodiesterase 4B (Homo sapiens) (UniProt Q07343); experiment: qHTS Assay for Inhibitors of PDE-IV (AID 607; active = well fitted activation curve with a large enough effect in the main read-out, with a control signal flat, not every such curve was filed as active; note: % of control where 0% means no effect)
# Chain of 3',5'-cyclic-AMP phosphodiesterase 4B (Homo sapiens) (Q07343 whole entry, looked up): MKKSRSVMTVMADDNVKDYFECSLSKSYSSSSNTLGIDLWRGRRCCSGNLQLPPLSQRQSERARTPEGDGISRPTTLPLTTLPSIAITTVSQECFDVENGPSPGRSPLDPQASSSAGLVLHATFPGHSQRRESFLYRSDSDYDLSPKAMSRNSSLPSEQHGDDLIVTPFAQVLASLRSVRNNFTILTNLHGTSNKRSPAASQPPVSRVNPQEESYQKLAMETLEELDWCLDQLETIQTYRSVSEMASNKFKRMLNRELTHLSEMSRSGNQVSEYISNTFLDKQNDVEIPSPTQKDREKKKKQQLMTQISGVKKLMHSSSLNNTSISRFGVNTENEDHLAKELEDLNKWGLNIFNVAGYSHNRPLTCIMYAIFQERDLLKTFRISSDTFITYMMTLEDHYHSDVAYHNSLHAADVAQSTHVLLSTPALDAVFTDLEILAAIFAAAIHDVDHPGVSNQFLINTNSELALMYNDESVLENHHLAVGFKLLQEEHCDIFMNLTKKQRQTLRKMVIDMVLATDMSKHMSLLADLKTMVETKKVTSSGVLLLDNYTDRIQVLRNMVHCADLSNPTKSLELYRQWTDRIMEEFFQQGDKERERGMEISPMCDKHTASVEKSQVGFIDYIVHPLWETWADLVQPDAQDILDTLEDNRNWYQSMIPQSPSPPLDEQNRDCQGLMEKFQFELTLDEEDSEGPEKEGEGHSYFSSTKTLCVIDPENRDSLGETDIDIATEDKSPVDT
# Outline: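 The readout is membrane depolarisation from a cAMP-sensing CNG channel, detected with a potential dye at ex 535/em 590. Cells were HEK293-derived (endogenous PDE-IV) at 1000 cells/well, titrated up to 22.9 uM final.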
# [7] = molecular target: Guanine nucleotide-binding protein G(i) subunit alpha-1 (Homo sapiens) (UniProt P63096); experiment: qHTS Assay for Inhibitors of RGS12 GoLoco Motif Activity (Green Fluorophore) (AID 879; active = well fitted curve in the direction sought with a large enough effect; an effect the other way counts as inactive or inconclusive;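 note: 0% = labeled peptide with Gαi1 and full inhibition = labeled peptide alone without protein; negative values mean loss of peptide binding seen as reduced polarization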)
# Chain of Guanine nucleotide-binding protein G(i) subunit alpha-1 (Homo sapiens) (P63096 whole entry, looked up): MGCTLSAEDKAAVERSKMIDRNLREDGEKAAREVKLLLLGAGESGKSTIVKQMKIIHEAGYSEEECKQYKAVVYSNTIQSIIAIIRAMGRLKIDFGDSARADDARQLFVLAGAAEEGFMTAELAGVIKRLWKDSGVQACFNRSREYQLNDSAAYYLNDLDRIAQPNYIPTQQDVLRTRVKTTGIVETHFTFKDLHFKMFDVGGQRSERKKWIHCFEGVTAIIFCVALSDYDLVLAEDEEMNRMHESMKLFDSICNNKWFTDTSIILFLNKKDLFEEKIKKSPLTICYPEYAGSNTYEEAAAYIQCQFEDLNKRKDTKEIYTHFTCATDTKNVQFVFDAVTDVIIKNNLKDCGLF
# Outline: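 A drop in FITC polarization marked displacement of the FITC-tagged RGS12 GoLoco peptide (10 nM) from Gαi1 (50 nM). Compounds were incubated 10 min at room temperature in Tris pH 7.5 buffer containing 150 mM NaCl, 0.1 mM GDP and 0.05% NP40; unlabeled peptide titration served as control.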
# [8] = qHTS Assay for Identification of Small Molecule Antagonists for Thrombopoietin (TPO) Signaling Pathway (AID 918; active = well fitted curve in the direction sought with a large enough effect; an effect the other way counts as inactive or inconclusive; note: potency is the fitted concentration of half-maximal effect; nearly all actives have a fitted effect of over 60% in size); conditions: TPO-dependent cell signaling reporter, antagonist mode
# Outline: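 Inhibition read as reduced luciferase luminescence after 24 h at 37 C in IL-3-deprived Ba/F3 cells carrying human TPO receptor and GPIIb-promoter reporter, stimulated with 26 pM TPO (final, its EC50) alongside compound.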
# [9] = molecular target: Pyruvate kinase (Leishmania mexicana) (UniProt Q27686); experiment: qHTS Validation Assay for Inhibitors of Leishmania Mexicana Pyruvate Kinase (AID 945; active = well fitted curve in the direction sought with a large enough effect; an effect the other way counts as inactive or inconclusive;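 note: 0% = DMSO only neutral control wells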)
# Chain of Pyruvate kinase (Leishmania mexicana) (Q27686 2-499 E452W): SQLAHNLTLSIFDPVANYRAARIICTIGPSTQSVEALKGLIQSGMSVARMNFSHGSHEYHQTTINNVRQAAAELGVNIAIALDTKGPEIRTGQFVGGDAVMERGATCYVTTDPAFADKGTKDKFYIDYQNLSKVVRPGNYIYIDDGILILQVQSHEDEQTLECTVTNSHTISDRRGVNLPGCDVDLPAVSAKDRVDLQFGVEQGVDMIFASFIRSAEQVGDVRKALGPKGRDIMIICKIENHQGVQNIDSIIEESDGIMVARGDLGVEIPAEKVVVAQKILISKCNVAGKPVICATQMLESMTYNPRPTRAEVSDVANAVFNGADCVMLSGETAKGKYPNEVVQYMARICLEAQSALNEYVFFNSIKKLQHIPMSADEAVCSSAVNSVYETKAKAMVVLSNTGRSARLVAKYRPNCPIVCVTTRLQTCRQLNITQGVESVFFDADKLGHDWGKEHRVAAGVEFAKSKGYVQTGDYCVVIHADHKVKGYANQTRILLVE
# Outline: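 An endpoint luciferase assay: 0.2 nM LmPYK E451W turns over 0.5 mM PEP with 0.1 mM ADP for 1 h at room temperature, pH 7.2, before PKLight addition. Values are normalized to DMSO-only wells.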
# [10] = molecular target: Pyruvate kinase PKM (Homo sapiens) (UniProt P14618); experiment: qHTS Assay for Activators of Human Muscle Pyruvate Kinase (AID 954; active = well fitted curve in the direction sought with a large enough effect, not every such curve was filed as active;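 note: 0% = uninhibited enzyme and -100% = no enzyme or full thiadiazolimine inhibition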)
# Chain of Pyruvate kinase PKM (Homo sapiens) (P14618 whole entry, looked up): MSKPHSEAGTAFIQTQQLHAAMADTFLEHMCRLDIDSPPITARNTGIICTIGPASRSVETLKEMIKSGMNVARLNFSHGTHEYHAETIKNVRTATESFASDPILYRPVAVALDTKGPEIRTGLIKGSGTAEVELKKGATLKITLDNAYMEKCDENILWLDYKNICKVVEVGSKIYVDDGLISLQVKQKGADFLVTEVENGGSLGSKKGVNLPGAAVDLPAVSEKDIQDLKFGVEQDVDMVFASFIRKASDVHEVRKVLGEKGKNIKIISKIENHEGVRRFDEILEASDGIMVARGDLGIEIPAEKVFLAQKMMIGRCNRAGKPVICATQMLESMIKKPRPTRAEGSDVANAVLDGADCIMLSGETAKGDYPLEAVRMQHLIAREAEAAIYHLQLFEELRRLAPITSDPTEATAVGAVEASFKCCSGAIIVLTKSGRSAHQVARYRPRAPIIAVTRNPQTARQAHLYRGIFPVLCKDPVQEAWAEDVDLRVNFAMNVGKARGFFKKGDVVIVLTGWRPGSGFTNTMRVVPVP
# Outline: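 PKM2, human, >95% pure, 0.1 nM; PEP 0.5 mM (Km), ADP 0.1 mM; 50 mM imidazole pH 7.2, 50 mM KCl, 0.01% Tween 20, 0.05% BSA; 1 h RT; luciferase luminescence readout.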
# [11] = molecular target: Alpha-galactosidase A (Homo sapiens) (UniProt P06280); experiment: Counterscreen for Glucocerebrosidase Inhibitors: qHTS Assay for Human alpha-Galactosidase at pH 4.5 (AID 992; active = well fitted curve in the direction sought with a large enough effect; an effect the other way counts as inactive or inconclusive; note: 0% is about no effect)
# Chain of Alpha-galactosidase A (Homo sapiens) (P06280 whole entry, looked up): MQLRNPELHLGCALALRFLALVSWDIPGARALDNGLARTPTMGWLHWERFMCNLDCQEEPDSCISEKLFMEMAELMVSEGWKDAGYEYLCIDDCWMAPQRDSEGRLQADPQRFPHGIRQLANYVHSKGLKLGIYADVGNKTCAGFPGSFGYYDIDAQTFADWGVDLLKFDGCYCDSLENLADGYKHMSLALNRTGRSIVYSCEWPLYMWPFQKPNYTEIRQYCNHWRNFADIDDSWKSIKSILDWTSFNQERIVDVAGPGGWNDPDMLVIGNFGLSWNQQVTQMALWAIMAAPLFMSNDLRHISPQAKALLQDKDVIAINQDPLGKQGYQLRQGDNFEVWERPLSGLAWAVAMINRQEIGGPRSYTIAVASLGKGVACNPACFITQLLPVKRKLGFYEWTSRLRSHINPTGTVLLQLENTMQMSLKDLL
# Outline: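 Fluorogenic 4-MU alpha-D-galactoside (80 uM) hydrolysis, 2 nM enzyme, pH 4.5 citrate buffer + 0.005% Tween-20; 20 min RT; NaOH/glycine pH 10 stop; Ex365/Em440. Compounds titrated 0.7 nM–77 uM; Hill-equation AC50.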
# [12] = molecular target: alpha-glucosidase (Oryza sativa, rice) (UniProt Q653V4); experiment: Counterscreen for Glucocerebrosidase Inhibitors: qHTS Assay for Rice alpha-Glucosidase at pH 5.0 (AID 997; active = well fitted curve in the direction sought with a large enough effect; an effect the other way counts as inactive or inconclusive;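 note: 0% = full activity with enzyme and -100% = basal without enzyme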)
# Outline: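 Endpoint fluorogenic assay at pH 5.0: compounds (0.7 nM to 77 uM) titrated against 4 nM rice enzyme and 400 uM 4-MU-alpha-glucoside for 20 min at room temperature; NaOH/glycine stop, read ex 365/em 440 nm, Hill-fitted AC50.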
compound,measurement,setting,value
Cc1cc(OCCN2CCCCC2)nc2ccccc12,"activity change, negative = inhibition",[1],-29.3%
same,"activity, negative = inhibition",[2],9.41%
same,Potency,[3],> 20.6 µM
COc1ccccc1-c1nnc2sc(C3CCCCC3)nn12,"activity change, negative = inhibition",[1],-6.47%
same,"activity, negative = inhibition",[2],8.63%
same,Potency,[3],> 20.6 µM
COCCNc1cc(C)c(C#N)c2nc3ccccc3n12,"activity change, negative = inhibition",[1],12.9%
same,"activity, negative = inhibition",[2],4.06%
same,Potency,[3],> 20.6 µM
N#CC(C(=O)Nc1ccc(Cl)c(Cl)c1)=C1Nc2ccccc2N1,"activity change, negative = inhibition",[1],-3.6%
same,"activity, negative = inhibition",[2],-4.82%
same,Potency,[3],> 20.6 µM
CCOc1ccc(S(=O)(=O)N(C)CCO)cc1-c1nc2c(C(C)(C)C)nn(C)c2c(=O)[nH]1,"activity change, negative = inhibition",[1],6.99%
same,"activity, negative = inhibition",[2],-3.41%
same,Potency,[3],> 20.6 µM
CCn1cc(C(=O)NCc2ccco2)c(=O)c2cc(F)c(N3CCN(C(=O)c4ccco4)CC3)cc21,"activity change, negative = inhibition",[1],-28.1%
same,"activity, negative = inhibition",[2],-28.5%
same,Potency,[3],> 20.6 µM
CN1CCc2c(C#N)c(N3CCCCC3)nc(NCc3ccccc3)c2C1,"activity change, negative = inhibition",[1],-7.69%
same,"activity, negative = inhibition",[2],-16.2%
same,Potency,[3],> 20.6 µM
N#Cc1c(N2CCCCC2)nc(N2CCCCC2)c2c1CCN(Cc1ccccc1)C2,"activity change, negative = inhibition",[1],-13%
same,"activity, negative = inhibition",[2],17.8%
same,Potency,[3],> 20.6 µM
O=C(O)C1CC=CCC1C(=O)N1CCN(c2nc(-c3ccccc3)c3ccccc3n2)CC1 (stereo not drawn),"activity change, negative = inhibition",[1],-12%
same,"activity, negative = inhibition",[2],9.49%
same,Potency,[3],> 20.6 µM
NC(=O)CSc1nnc2n(-c3ccccc3)c(=O)c3c4c(sc3n12)CCCCC4,"activity change, negative = inhibition",[1],-30%
same,"activity, negative = inhibition",[2],9.67%
same,Potency,[3],> 20.6 µM
CCN1CCc2c(C#N)c(N3CCCCC3)nc(N3CCOCC3)c2C1,"activity change, negative = inhibition",[1],-1.02%
same,"activity, negative = inhibition",[2],18.4%
same,Potency,[3],> 20.6 µM
CCCc1[nH]nc2c1C(c1c(C)nn(-c3ccccc3)c1Cl)C(C#N)=C(N)O2 (stereo not drawn),"activity change, negative = inhibition",[1],14.9%
same,"activity, negative = inhibition",[2],-29.6%
same,Potency,[3],> 20.6 µM
CCCn1c(SCC(N)=O)nc2c(c1=O)C1(CCCC1)Cc1ccccc1-2,"activity change, negative = inhibition",[1],-22.4%
same,"activity, negative = inhibition",[2],-8.32%
same,Potency,[3],> 20.6 µM
COc1ccc(-c2nn3c(C4CCCCC4)nnc3s2)cc1OC,"activity change, negative = inhibition",[1],-3.44%
same,"activity, negative = inhibition",[2],16.5%
same,Potency,[3],> 20.6 µM
CCCc1[nH]nc2c1C(c1cccc(OC)c1)C(C#N)=C(N)O2 (stereo not drawn),"activity change, negative = inhibition",[1],1.34%
same,"activity, negative = inhibition",[2],-24.8%
same,Potency,[3],> 20.6 µM
CN1CCc2cc(O)c(O)cc2[C@H](c2ccccc2)C1,"activity change, negative = inhibition",[1],-1.87% [at 38 µM]
same,"activity, negative = inhibition",[2],-12.3% [at 38 µM]
same,Potency,[3],> 46 µM
same,Potency,[4],> 46 µM
same,Potency,[5],inactive
same,Potency,[6],inactive
same,outcome,[7],inactive
same,Potency,[8],10 µM (active)
same,Potency,[9],inactive
same,outcome,[10],inactive
same,outcome,[11],inactive
Cc1nc2oc(C(=O)c3ccc(Br)cc3)c(N)c2c2c1COC(C)(C)C2,"activity change, negative = inhibition",[1],27.3%
same,"activity, negative = inhibition",[2],0.926%
same,Potency,[3],> 20.6 µM
COC(=O)c1ccccc1NC(=O)CSc1nnc(-c2ccncc2)o1,"activity change, negative = inhibition",[1],4.54%
same,"activity, negative = inhibition",[2],0.0286%
same,Potency,[3],> 20.6 µM
CC[C@]1(O)C[C@H]2CN(CCc3c([nH]c4ccccc34)[C@](C(=O)OC)(c3cc4c(cc3OC)N(C)[C@@H]3[C@](O)(C(=O)OC)[C@H](OC(C)=O)[C@]5(CC)C=CCN6CC[C@]43[C@@H]65)C2)C1,"activity change, negative = inhibition",[1],0.463% [at 38 µM]
same,"activity, negative = inhibition",[2],-18.9% [at 38 µM]
same,Potency,[3],> 46 µM
same,Potency,[4],> 46 µM
same,Potency,[5],inactive
same,Potency,[6],inactive
same,outcome,[7],inactive
same,Potency,[9],inactive
same,outcome,[10],inactive
same,outcome,[11],inactive
same,outcome,[12],inactive
